# PubChem BioAssay (EPA / NIEHS)
# “And” between values parts separate entries of the source, which are not always exact repeats. Equal entries are not always repeated. Inconclusive results are not listed. The source made the active and inactive calls. Rule for the calls, unless noted: active = hit-call score of the fitted dose curve at least 0.9, where 1 is the maximum; inactive = score below 0.9.
# Legend:
# [1] = ATG_NRF2_ARE_CIS: Attagene CIS-FACTORIAL HepG2 Assay for human Nuclear Factor Erythroid 2 Related Factor 2 (NFR2) response to Antioxidant Response Elements (ARE) (AID 2282992); conditions: HepG2 Attagene ARE/NRF2 reporter, transcription factor activity; actives raise or lower the signal;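 for AC50: reporter mRNA level measured by RT-PCR and capillary electrophoresis fluorescence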
# Outline: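 Multiplexed reporter mRNA profiling in HepG2 after a 24 h chemical exposure. Curves fitted in both directions relative to DMSO negative control.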
# [2] = ATG_Oct_MLP_CIS: Attagene CIS-FACTORIAL HepG2 Assay for human Octamer-Binding Transcription Factor (Oct) (AID 2282993); conditions: HepG2 Attagene cis-factorial Oct reporter, mRNA; actives raise or lower the signal
# Outline: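 After 24 h compound exposure, transfected HepG2 cells were lysed for total RNA; reporter-specific cDNA was PCR-amplified, fluorescently labelled and sized by capillary electrophoresis. Bidirectional curve fitting used DMSO as baseline.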
# [3] = molecular target: Cellular tumor antigen p53 (Homo sapiens) (UniProt P04637); assay: ATG_p53_CIS: Attagene CIS-FACTORIAL HepG2 Assay for human p53 Transcription Factor (AID 2282994); conditions: HepG2 p53 cis-element reporter, Attagene mRNA; actives raise or lower the signal
# Chain of Cellular tumor antigen p53 (Homo sapiens) (P04637 whole entry, looked up): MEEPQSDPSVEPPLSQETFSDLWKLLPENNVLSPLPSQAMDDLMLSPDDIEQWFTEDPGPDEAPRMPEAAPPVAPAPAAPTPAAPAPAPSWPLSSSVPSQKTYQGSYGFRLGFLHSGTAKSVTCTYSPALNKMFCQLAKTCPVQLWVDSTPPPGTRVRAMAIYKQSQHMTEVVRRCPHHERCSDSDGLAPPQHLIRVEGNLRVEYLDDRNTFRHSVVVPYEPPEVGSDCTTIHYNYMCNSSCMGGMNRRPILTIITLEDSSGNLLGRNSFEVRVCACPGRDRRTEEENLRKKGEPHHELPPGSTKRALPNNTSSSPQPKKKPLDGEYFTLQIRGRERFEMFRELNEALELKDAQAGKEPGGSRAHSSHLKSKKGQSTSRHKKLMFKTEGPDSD
# Outline: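 Multiplexed reporter mRNA assay in human HepG2 liver cells; cis-regulated units report endogenous factor activity. Values come from bidirectional curve fitting against DMSO negative control after 24 h treatment.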
# [4] = BSK_3C_TissueFactor: BioMAP Diversity Plus: 3C Assay for Tissue Factor Biomarker Activity (AID 2282997); conditions: BioMAP 3C HUVEC, tissue factor biomarker readout; actives raise or lower the signal
# Outline: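 Primary human umbilical vein endothelial cells in the 3C system were exposed to test chemical for 24 h, then Tissue Factor measured by ELISA. Activity was fitted bidirectionally against DMSO as negative control and baseline.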
# [5] = BSK_3C_uPAR: BioMAP Diversity Plus: 3C Assay for Urokinase-type plasminogen activator receptor (uPAR) Biomarker Activity (AID 2282998); conditions: BioMAP 3C HUVEC, uPAR biomarker ELISA; actives raise or lower the signal
# Outline: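 Values derive from bidirectional curve fitting relative to DMSO, which served as baseline of activity. uPAR was measured by ELISA in human umbilical vein endothelial primary cultures 24 h after compound addition.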
# [6] = molecular target: human Peroxisome Proliferator-activated Receptor delta (PPARd), PPARD (gene 5467) (UniProt Q03181); assay: ATG_PPARd_TRANS: Attagene TRANS-FACTORIAL HepG2 Assay for human Peroxisome Proliferator-activated Receptor delta (PPARd) (AID 2283002; active = hit-call score of the fitted dose curve at least 0.9, where 1 is the maximum)
# Chain of human Peroxisome Proliferator-activated Receptor delta (PPARd), PPARD (gene 5467) (Q03181 whole entry, looked up, the tested form may be a part): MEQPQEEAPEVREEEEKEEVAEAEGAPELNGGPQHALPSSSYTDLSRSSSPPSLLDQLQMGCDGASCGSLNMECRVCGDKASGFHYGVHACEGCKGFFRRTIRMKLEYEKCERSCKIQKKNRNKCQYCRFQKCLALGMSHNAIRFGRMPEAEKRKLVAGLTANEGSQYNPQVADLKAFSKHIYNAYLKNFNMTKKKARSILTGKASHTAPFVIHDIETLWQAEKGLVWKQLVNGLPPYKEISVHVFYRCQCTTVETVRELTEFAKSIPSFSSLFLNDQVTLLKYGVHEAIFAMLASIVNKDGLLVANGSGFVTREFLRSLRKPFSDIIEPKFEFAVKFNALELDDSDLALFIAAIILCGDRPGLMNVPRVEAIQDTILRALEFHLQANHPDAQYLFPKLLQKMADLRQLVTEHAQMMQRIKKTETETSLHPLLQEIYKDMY
# Outline: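 HepG2 cells transiently transfected with GAL4-UAS multiplexed reporter units driven by exogenous chimeric NR-GAL4 proteins; 24 h compound exposure. Reporter mRNA measured by RT-PCR, 6-FAM primer extension, HpaI digestion and capillary electrophoresis; gain of signal fitted relative to DMSO.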
# [7] = read-out: Intercellular Adhesion Molecule 1 (ICAM1), ICAM1 (gene 3383); assay: BSK_3C_ICAM1: BioMAP Diversity Plus: 3C Assay for Intercellular Adhesion Molecule 1 (ICAM1) Biomarker Activity (AID 2283003); conditions: primary human endothelial cells (HUVEC); actives raise or lower the signal
# Outline: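 HUVEC primary cells stimulated under 3C conditions; ICAM1 measured by ELISA 24 h after compound dosing. Curves fitted bidirectionally against the DMSO baseline. Overt cytotoxicity checked by SRB staining of parallel cultures.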
# [8] = BSK_3C_Proliferation: Cell Proliferation Assessment in the BioMAP Diversity Plus: 3C Assay (AID 2283006); conditions: primary human endothelial cells (HUVEC);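 for AC50: potency may reflect either rise or fall in cell number versus DMSO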
# Outline: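 Subconfluent HUVEC (3C system) cultured with chemical; relative cell number read at 48 h by sulforhodamine B total-protein staining (0.1% SRB after 10% TCA fixation, 560 nm). Bidirectional fit relative to DMSO.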
# [9] = molecular target: Peroxisome proliferator-activated receptor gamma (Homo sapiens) (UniProt P37231); assay: ATG_PPARg_TRANS: Attagene TRANS-FACTORIAL HepG2 Assay for human Peroxisome Proliferator-activated Receptor-gamma (PPARg) (AID 2283007; active = hit-call score of the fitted dose curve at least 0.9, where 1 is the maximum)
# Chain of Peroxisome proliferator-activated receptor gamma (Homo sapiens) (P37231 whole entry, looked up, the tested form may be a part): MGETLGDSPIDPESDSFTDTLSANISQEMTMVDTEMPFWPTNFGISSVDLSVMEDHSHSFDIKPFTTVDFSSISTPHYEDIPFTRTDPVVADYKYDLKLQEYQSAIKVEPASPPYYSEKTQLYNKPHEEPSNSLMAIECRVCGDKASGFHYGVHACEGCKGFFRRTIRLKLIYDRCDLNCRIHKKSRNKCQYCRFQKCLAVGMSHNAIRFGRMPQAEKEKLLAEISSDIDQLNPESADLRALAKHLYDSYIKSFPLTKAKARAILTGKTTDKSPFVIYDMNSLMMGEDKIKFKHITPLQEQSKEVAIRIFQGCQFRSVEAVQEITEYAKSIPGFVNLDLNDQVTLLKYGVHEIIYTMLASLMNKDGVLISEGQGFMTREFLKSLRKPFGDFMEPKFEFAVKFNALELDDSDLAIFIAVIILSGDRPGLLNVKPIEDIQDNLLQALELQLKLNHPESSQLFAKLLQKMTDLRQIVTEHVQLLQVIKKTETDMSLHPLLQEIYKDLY
# Outline: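 Transient transfection of HepG2 with GAL4-UAS-driven reporter units; chemical dosing 24 h; total RNA → oligo(dT) RT → PCR with reporter primers → 6-FAM primer extension → HpaI digest 2 h 37 C → capillary electrophoresis. Positive direction vs DMSO.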
# [10] = molecular target: Nuclear receptor subfamily 1 group I member 2 (Homo sapiens) (UniProt O75469); assay: ATG_PXR_TRANS: Attagene TRANS-FACTORIAL HepG2 Assay for human Pregnane X Receptor (PXR) (AID 2283008; active = hit-call score of the fitted dose curve at least 0.9, where 1 is the maximum)
# Chain of Nuclear receptor subfamily 1 group I member 2 (Homo sapiens) (O75469 whole entry, looked up, the tested form may be a part): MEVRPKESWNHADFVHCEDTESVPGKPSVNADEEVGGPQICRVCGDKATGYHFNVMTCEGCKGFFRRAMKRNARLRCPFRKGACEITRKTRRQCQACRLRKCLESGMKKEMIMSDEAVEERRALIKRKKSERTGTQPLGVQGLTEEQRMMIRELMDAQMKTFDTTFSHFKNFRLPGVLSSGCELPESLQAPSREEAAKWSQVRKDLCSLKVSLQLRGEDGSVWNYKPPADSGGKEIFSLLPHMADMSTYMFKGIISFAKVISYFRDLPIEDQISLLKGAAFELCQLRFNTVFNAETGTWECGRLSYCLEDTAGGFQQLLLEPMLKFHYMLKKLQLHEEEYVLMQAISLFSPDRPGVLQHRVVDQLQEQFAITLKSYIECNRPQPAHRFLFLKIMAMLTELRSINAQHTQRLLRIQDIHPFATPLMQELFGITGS
# Outline: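 Measures mRNA induction of a GAL4-UAS-driven reporter in human HepG2 cells transiently expressing PXR fused to Gal4, following 24 h treatment. DMSO served as negative control and baseline.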
# [11] = molecular target: Retinoic acid receptor RXR-alpha (Homo sapiens) (UniProt P19793); assay: ATG_RXRa_TRANS: Attagene TRANS-FACTORIAL HepG2 Assay for human Retinoid X Receptor alpha (RXRa) (AID 2283012; active = hit-call score of the fitted dose curve at least 0.9, where 1 is the maximum)
# Chain of Retinoic acid receptor RXR-alpha (Homo sapiens) (P19793 whole entry, looked up, the tested form may be a part): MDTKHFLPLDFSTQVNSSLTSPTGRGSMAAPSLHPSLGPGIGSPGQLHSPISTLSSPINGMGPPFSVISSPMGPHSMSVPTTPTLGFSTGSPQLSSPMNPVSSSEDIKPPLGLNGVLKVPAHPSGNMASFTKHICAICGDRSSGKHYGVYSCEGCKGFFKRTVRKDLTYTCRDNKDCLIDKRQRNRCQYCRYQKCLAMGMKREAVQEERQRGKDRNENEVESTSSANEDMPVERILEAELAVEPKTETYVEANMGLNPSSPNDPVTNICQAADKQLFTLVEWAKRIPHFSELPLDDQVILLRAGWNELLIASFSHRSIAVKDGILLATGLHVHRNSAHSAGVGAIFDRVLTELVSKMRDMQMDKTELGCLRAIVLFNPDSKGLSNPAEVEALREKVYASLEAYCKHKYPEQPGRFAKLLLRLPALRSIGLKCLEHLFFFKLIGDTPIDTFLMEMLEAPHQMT
# Outline: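 HepG2 cells transiently transfected with GAL4-UAS reporter units and chimeric RXRa-Gal4 protein, treated 24 h. Reporter mRNA measured by RT-PCR, fluorescent labelling, HpaI digestion and capillary electrophoresis. Induction fitted against DMSO.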
# [12] = molecular target: human Retinoid X Receptor beta (RXRb), RXRB (gene 6257) (UniProt P28702); assay: ATG_RXRb_TRANS: Attagene TRANS-FACTORIAL HepG2 Assay for human Retinoid X Receptor beta (RXRb) (AID 2283013; active = hit-call score of the fitted dose curve at least 0.9, where 1 is the maximum)
# Chain of human Retinoid X Receptor beta (RXRb), RXRB (gene 6257) (P28702 whole entry, looked up, the tested form may be a part): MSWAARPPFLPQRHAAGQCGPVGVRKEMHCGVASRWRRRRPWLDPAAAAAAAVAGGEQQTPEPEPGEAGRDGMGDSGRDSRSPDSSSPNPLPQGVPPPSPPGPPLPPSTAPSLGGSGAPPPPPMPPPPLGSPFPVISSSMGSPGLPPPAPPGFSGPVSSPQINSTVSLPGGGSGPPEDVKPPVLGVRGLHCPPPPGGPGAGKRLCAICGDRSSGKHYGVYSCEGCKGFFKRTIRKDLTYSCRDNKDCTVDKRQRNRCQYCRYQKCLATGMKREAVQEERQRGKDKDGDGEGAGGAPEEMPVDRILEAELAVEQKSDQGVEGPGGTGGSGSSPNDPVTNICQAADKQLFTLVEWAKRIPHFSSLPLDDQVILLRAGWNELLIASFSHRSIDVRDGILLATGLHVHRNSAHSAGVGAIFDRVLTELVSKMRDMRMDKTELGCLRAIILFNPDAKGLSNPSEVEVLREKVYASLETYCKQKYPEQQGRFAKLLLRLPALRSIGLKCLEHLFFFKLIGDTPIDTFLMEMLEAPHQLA
# Outline: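 HepG2 cells were transiently transfected with multiplexed GAL4-UAS reporters and a chimeric RXRb-Gal4 construct, then exposed for 24 h. Reporter mRNA was quantified by RT-PCR, FAM labeling, HpaI digestion and capillary electrophoresis; gain of signal was scored against DMSO.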
# [13] = BSK_3C_VCAM1: BioMAP Diversity Plus: 3C Assay for Vascular cell adhesion molecule 1 (VCAM1) Biomarker Activity (AID 2282999); conditions: BioMAP 3C HUVEC, VCAM1 ELISA, cytokine-stimulated; actives raise or lower the signal
# Outline: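 Human umbilical vein endothelial cells (3C system), biomarker read by ELISA 24 h after dosing; bidirectional fit against DMSO baseline. Cytotoxicity tracked by SRB total-protein staining in parallel cultures at biomarker time.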
# [14] = molecular target: human Peroxisome Proliferator-activated Receptor alpha (PPARa), PPARA (gene 5465) (UniProt Q07869); assay: ATG_PPARa_TRANS: Attagene TRANS-FACTORIAL HepG2 Assay for human Peroxisome Proliferator-activated Receptor alpha (PPARa) (AID 2283001; active = hit-call score of the fitted dose curve at least 0.9, where 1 is the maximum;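 for AC50: potency for gain of reporter signal over DMSO so agonist or activator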)
# Chain of human Peroxisome Proliferator-activated Receptor alpha (PPARa), PPARA (gene 5465) (Q07869 whole entry, looked up, the tested form may be a part): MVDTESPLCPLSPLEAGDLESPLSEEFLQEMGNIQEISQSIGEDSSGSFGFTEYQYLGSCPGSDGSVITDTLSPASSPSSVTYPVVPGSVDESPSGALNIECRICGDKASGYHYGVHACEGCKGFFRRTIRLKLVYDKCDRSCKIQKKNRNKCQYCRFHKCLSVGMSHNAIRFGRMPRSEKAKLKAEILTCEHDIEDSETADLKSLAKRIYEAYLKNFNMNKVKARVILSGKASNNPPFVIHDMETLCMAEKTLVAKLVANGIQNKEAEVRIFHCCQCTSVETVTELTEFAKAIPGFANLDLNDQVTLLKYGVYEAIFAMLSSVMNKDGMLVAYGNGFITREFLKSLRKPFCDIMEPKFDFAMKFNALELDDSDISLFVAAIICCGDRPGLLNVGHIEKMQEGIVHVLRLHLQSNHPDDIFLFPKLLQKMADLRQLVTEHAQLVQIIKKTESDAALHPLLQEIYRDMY
# Outline: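 HepG2 cells transiently transfected with multiplexed GAL4-UAS reporters driven by exogenous chimeric NR-Gal4 proteins; reporter mRNA measured after 24 h dosing. Read-out by RT-PCR, 6-FAM labelling, HpaI digestion and capillary electrophoresis; gain of signal versus DMSO.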
# [15] = molecular target: human Retinoic Acid Receptor beta (RARb), RARB (gene 5915) (UniProt P10826); assay: ATG_RARb_TRANS: Attagene TRANS-FACTORIAL HepG2 Assay for human Retinoic Acid Receptor beta (AID 2283004; active = hit-call score of the fitted dose curve at least 0.9, where 1 is the maximum)
# Outline: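 HepG2 cells transiently transfected with multiplexed GAL4-UAS reporter units expressing chimeric NR–Gal4 fusions; 24 h compound exposure. Reporter mRNA quantified by RT-PCR, 6-FAM labelling, HpaI digestion and capillary electrophoresis; gain-of-signal fitted against DMSO baseline.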
# [16] = molecular target: Retinoic acid receptor alpha (Homo sapiens) (UniProt P10276); assay: ATG_RARa_TRANS: Attagene TRANS-FACTORIAL HepG2 Assay for human Retinoic Acid Receptor alpha (RARa) (AID 2283005; active = hit-call score of the fitted dose curve at least 0.9, where 1 is the maximum)
# Chain of Retinoic acid receptor alpha (Homo sapiens) (P10276 whole entry, looked up, the tested form may be a part): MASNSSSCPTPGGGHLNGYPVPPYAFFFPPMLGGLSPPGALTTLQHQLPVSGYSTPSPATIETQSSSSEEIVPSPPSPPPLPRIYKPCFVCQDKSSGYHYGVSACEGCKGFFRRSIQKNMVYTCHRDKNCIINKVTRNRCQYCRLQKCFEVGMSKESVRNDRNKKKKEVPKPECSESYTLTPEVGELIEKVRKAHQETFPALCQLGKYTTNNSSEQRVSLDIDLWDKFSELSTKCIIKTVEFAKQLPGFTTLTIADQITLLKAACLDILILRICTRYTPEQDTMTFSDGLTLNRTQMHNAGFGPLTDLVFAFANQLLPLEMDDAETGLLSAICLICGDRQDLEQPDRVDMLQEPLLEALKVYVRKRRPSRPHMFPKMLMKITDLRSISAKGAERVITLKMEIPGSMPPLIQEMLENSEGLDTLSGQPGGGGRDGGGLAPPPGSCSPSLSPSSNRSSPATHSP
# Outline: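 HepG2 transiently transfected with multiplex GAL4-UAS reporter units including a human RARa–GAL4 chimera; 24 h compound exposure. Reporter mRNA quantified by RT-PCR, 6-FAM labeling and capillary electrophoresis; gain of signal versus DMSO.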
# [17] = molecular target: human Retinoic Acid Receptor gamma (RARg), RARG (gene 5916) (UniProt P13631); assay: ATG_RARg_TRANS: Attagene TRANS-FACTORIAL HepG2 Assay for human Retinoic Acid Receptor gamma (RARg) (AID 2283009; active = hit-call score of the fitted dose curve at least 0.9, where 1 is the maximum)
# Chain of human Retinoic Acid Receptor gamma (RARg), RARG (gene 5916) (P13631 whole entry, looked up, the tested form may be a part): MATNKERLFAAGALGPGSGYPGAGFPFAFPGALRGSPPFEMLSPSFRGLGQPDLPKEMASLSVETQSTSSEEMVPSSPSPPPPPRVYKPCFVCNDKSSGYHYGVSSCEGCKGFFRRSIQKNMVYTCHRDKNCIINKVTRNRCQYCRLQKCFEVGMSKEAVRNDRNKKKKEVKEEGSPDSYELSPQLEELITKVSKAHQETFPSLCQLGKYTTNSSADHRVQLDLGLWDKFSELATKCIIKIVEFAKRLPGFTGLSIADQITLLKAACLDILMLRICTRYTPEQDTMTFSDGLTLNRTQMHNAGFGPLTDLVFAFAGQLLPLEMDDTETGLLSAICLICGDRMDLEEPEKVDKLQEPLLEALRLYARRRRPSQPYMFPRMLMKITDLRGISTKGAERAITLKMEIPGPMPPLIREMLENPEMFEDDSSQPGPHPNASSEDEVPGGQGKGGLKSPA
# Outline: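 HepG2 transiently transfected with GAL4-UAS reporter units and chimeric NR-Gal4 constructs; 24 h compound exposure. Reporter mRNA quantified by RT-PCR, FAM labeling, HpaI digestion and capillary electrophoresis; gain-of-signal versus DMSO.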
# [18] = molecular target: human RAR-related Orphan Receptor beta (RORb), RORB (gene 6096) (UniProt Q92753); assay: ATG_RORb_TRANS: Attagene TRANS-FACTORIAL HepG2 Assay for human RAR-related Orphan Receptor beta (RORb) (AID 2283010; active = hit-call score of the fitted dose curve at least 0.9, where 1 is the maximum)
# Outline: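 HepG2 cells transiently transfected with GAL4-UAS reporter units expressing chimeric NR-Gal4 protein; reporter mRNA measured 24 h after dosing by RT-PCR, 6-FAM labelling and capillary electrophoresis. Gain-of-signal fitted relative to DMSO baseline.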
# [19] = molecular target: human RAR-related Orphan Receptor gamma (RORg), RORC (gene 6097) (UniProt P51449); assay: ATG_RORg_TRANS: Attagene TRANS-FACTORIAL HepG2 Assay for human RAR-related Orphan Receptor gamma (RORg) (AID 2283011; active = hit-call score of the fitted dose curve at least 0.9, where 1 is the maximum)
# Chain of human RAR-related Orphan Receptor gamma (RORg), RORC (gene 6097) (P51449 whole entry, looked up, the tested form may be a part): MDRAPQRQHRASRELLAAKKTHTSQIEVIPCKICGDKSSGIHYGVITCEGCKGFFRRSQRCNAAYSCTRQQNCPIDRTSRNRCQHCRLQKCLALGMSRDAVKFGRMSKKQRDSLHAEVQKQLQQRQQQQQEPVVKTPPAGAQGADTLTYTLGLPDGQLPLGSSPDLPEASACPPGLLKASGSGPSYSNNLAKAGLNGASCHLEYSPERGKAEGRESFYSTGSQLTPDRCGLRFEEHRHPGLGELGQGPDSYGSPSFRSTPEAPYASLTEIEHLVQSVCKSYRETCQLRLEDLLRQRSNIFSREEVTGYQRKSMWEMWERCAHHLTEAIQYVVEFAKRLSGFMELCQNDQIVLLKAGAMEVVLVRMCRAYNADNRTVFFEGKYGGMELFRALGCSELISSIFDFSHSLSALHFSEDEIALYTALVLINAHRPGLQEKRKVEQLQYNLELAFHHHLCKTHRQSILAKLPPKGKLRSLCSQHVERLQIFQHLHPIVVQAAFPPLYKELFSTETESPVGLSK
# Outline: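 Readout: reporter transcript induction (RT-PCR, fluorescent primer extension, capillary electrophoresis) after 24 h compound exposure of transiently transfected HepG2 cells carrying a RORg-Gal4 chimera and GAL4-UAS reporters; DMSO served as baseline, with increasing signal fitted.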
# [20] = BSK_4H_Eotaxin3: BioMAP Diversity Plus: 4H Assay for Eotaxin 3 Biomarker Activity (AID 2283000); conditions: primary human endothelial cells (HUVEC); actives raise or lower the signal;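 note: CCL26 protein level quantified by ELISA in parallel with SRB cytotoxicity check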
# Outline: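 HUVEC, 24 h post-dose, ELISA for Eotaxin-3/CCL26. Gain or loss of signal fitted bidirectionally vs DMSO baseline.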
compound,measurement,setting,value
Cc1ccccc1OP(=O)(Oc1ccccc1C)Oc1ccccc1C,AC50,[1],8.48 µM (active)
same,AC50,[2],119 µM (active)
same,outcome,[3],inactive
same,AC50,[4],5.08 µM (active)
same,AC50,[5],11.1 µM (active)
same,outcome,[6],inactive
same,outcome,[7],inactive
same,AC50,[8],8.31 µM (active)
same,outcome,[9],inactive
same,AC50,[10],0.0985 µM (active)
same,outcome,[11],inactive
same,outcome,[12],inactive
C#CCOC(=O)/C=C(C)/C=C/CC(C)CCCC(C)C (configuration not stated),AC50,[1],57.3 µM (active)
same,AC50,[2],35.7 µM (active)
same,outcome,[3],inactive
same,outcome,[4],inactive
same,outcome,[13],inactive
same,AC50,[14],14.9 µM (active)
same,outcome,[6],inactive
same,outcome,[7],inactive
same,outcome,[15],inactive
same,outcome,[16],inactive
same,AC50,[8],23.6 µM (active)
same,AC50,[9],27.8 µM (active)
same,AC50,[10],27.4 µM (active)
same,outcome,[17],inactive
same,outcome,[18],inactive
same,outcome,[19],inactive
same,AC50,[11],14.1 µM (active)
same,AC50,[12],3.9 µM (active)
CCOP(=S)(OCC)SCS(=O)(=O)C(C)(C)C,outcome,[1],inactive
same,outcome,[2],inactive
same,outcome,[3],inactive
same,outcome,[4],inactive
same,outcome,[5],inactive
same,outcome,[20],inactive
same,outcome,[7],inactive
same,outcome,[15],inactive
same,outcome,[8],inactive
same,outcome,[9],inactive
same,AC50,[10],2.41 µM (active)
same,outcome,[19],inactive
same,outcome,[12],inactive
CC(C=O)Cc1ccc2c(c1)OCO2 (configuration not stated),outcome,[1],inactive
same,outcome,[2],inactive
same,outcome,[3],inactive
same,outcome,[4],inactive
same,outcome,[5],inactive
same,outcome,[13],inactive
same,outcome,[20],inactive
same,outcome,[14],inactive
same,outcome,[6],inactive
same,outcome,[7],inactive
same,outcome,[16],inactive
same,outcome,[8],inactive
same,outcome,[9],inactive
same,AC50,[10],21.5 µM (active)
same,outcome,[17],inactive
same,outcome,[19],inactive
same,outcome,[11],inactive
same,outcome,[12],inactive
CCOC(=O)C(SP(=S)(OC)OC)c1ccccc1 (configuration not stated),AC50,[1],32 µM (active)
same,outcome,[2],inactive
same,outcome,[3],inactive
same,outcome,[4],inactive
same,AC50,[13],25.8 µM (active)
same,outcome,[7],inactive
same,AC50,[8],14.9 µM (active)
same,AC50,[10],3.52 µM (active)
same,outcome,[19],inactive
same,AC50,[12],32.2 µM (active)
CC1(C)[C@H](C(=O)O[C@H](C#N)c2cccc(Oc3ccccc3)c2)[C@@H]1/C=C(\Cl)C(F)(F)F,outcome,[1],inactive
same,outcome,[2],inactive
same,outcome,[3],inactive
same,outcome,[4],inactive
same,outcome,[5],inactive
same,outcome,[13],inactive
same,outcome,[6],inactive
same,outcome,[7],inactive
same,outcome,[8],inactive
same,AC50,[9],5.86 µM (active) and 4.64 µM (active)
same,AC50,[10],152 nM (active) and 288 nM (active)
same,outcome,[19],inactive
same,outcome,[11],inactive
same,outcome,[12],inactive
O=S(=O)(C(Cl)(Cl)Cl)C(Cl)(Cl)Cl,AC50,[1],2.87 µM (active)
same,AC50,[2],16.4 µM (active)
same,AC50,[3],15.1 µM (active)
same,AC50,[4],1.11 µM (active)
same,outcome,[14],inactive
same,outcome,[6],inactive
same,AC50,[7],2.9 µM (active)
same,AC50,[8],0.2 µM (active)
same,outcome,[9],inactive
same,outcome,[11],inactive
same,AC50,[12],20 µM (active)
[Cl][Sn]([c]1ccccc1)([c]1ccccc1)[c]1ccccc1,AC50,[1],0.0785 µM (active)
same,AC50,[2],0.25 µM (active)
same,AC50,[3],0.167 µM (active)
same,AC50,[4],0.297 µM (active)
same,AC50,[13],0.177 µM (active)
same,AC50,[6],0.249 µM (active)
same,AC50,[7],0.318 µM (active)
same,AC50,[8],0.0518 µM (active)
same,AC50,[9],0.0464 µM (active)
same,AC50,[11],0.233 µM (active)
same,AC50,[12],0.000965 µM (active)
